This is a sample that favours compounds with a hit; in the whole collection about 19% have one here.
DT40 TDP1 no CPT: qHTS for Inhibitors of human tyrosyl-DNA phosphodiesterase 1 (TDP1): qHTS in cells in absence of CPT; DT40 Tdp1-/- hTDP1 cells, no CPT, ATP luminescence, 48 h; Potency, µM (top dose mostly 46.2 µM), hits mostly inhibitors; 420,000 tested, 15% active; AID 686978, 2013; further: nearly all actives have a fitted effect of over 55% in size
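DT40 Tdp1-/-;hTDP1 cells, no CPT (DMSO vehicle only), 400 cells/well; compounds pin-transferred; ≥48 hr, 37 °C; CellTiter-Glo 30 min RT dark, luminescence read.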
SW480 rereplic: induces DNA re-replication in SW480 colon adenocarcinoma cells; SW480 DNA re-replication, Hoechst DNA content imaging, 48 h; 340,000 tested, 1.8% active; Potency, µM (top dose mostly 46.1 µM), usual class: activators; AID 624297; further: nearly all actives have a fitted effect of over 55% in size
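Treated cells incubate 48 hr (37 C, 5% CO2), are stained 40 min with Hoechst, and nuclear fluorescence is enumerated; a rise in nuclei with high DNA signal marks re-replication.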
TDP1 cell CPT: DT40-hTDP1 cell growth loss with CPT; chicken DT40 Tdp1-/-;hTDP1 cells + 20 nM CPT, ATP luminescence, 48 h; Potency, µM (titrated, usually from 46.2 µM), usual class: inhibitors; 420,000 tested, 12% active; AID 686979; further: nearly all actives have a fitted effect of over 55% in size
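Chicken DT40 Tdp1-/- cells stably complemented with human TDP1 were seeded at 400 cells/well in medium containing 20 nM camptothecin, exposed to pin-transferred compounds, and grown at 37 °C for at least 48 hr. Viability was read as ATP luminescence.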
BCR signal inh: inhibitors of chronic active B-cell receptor signaling. ABC-DLBCL IkBa-CBG/CBR reporter, luminescence ratio, 4 h. Potency, µM (top dose mostly 46.1 µM), most hits filed as inhibitors. 340,000 tested, 0.05% active. AID 493014; active means well fitted inhibition curve with a large enough effect in the signal ratio, with a control signal flat, not every such curve was filed as active; inconclusive means small, poorly fitted or top-dose-only effect, or effect the other way, or a change in a side signal; the % refers to the signal ratio
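Cell line TMD8 (human ABC DLBCL), stably expressing tet-inducible CBG68-IkBa fusion and CBR; IMDM/0.5% FBS; cpd up to 46 uM; dox induction, 4 h, 37C/5% CO2; dual luminescence; green/red ratio; MG132 control.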
IL1B secr inh: inflammasome signaling inhibition, IL-1 beta readout. activity change, % at 57.5 µM. AID 743279. THP-1 LPS/ATP IL-1B secretion, AlphaLISA, 16 h; stronger effect = lower value. 360,000 tested, 4.7% active; in the data active means activity change below about -50%; inconclusive means mostly about -30% to -49%
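Secreted IL-1B measured by AlphaLISA bead assay after 16 h compound exposure of THP-1 cells; compounds (final up to 57.5 uM) added 1 h before LPS (250 ng/mL) and ATP (1.25 mM) stimulation; lower signal means less secretion.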
MCF10A rereplic: DNA re-replication induction in MCF 10a cells. MCF 10A DNA re-replication, Hoechst nuclear intensity, 48 h. Potency, µM (titrated, usually from 46.1 µM), hits mostly activators. 350,000 tested, 2.9% active. AID 624296; further: nearly all actives have a fitted effect of over 50% in size
A number is an active result; . = inactive; ? = inconclusive; / = not tested or not shown; ! = not active in a repeat; [ ] = remark or other dose. Unless noted, the call rests on the fitted dose curve; in most records, active means well fitted curve in the direction sought with a large enough effect; inconclusive means small, poorly fitted or top-dose-only effect, or another doubt; inactive means no such curve, though single readings can be large; an effect the other way counts as inactive or inconclusive.

SMILES	DT40 TDP1 no CPT	SW480 rereplic	TDP1 cell CPT	BCR signal inh	IL1B secr inh	MCF10A rereplic
CC(=O)N1c2ccccc2Sc2ccccc21	.	.	.	.	.	.
CC(C)CC1NC(=O)c2cc3ccccc3cc2-n2c1nc1ccc(Cl)cc1c2=O (stereo not given)	?	/	?	/	.	/
COc1cc2c(cc1NC(=O)c1cccc(S(=O)(=O)N(C)C)c1)oc1ccccc12	15µM	?	10µM	?	.	?
CC1CCCN(C(=O)N2c3ccccc3Sc3ccccc32)C1 (stereo not given)	13µM	?	?	?	.	?
Cc1ccc(/C=N/Nc2ccc(C(=O)O)cc2)o1	.	?	.	?	.	.
COc1cccc(CNC(=O)c2ccc(CS(=O)(=O)Cc3ccc(C)cc3)o2)c1	.	.	.	?	.	.
CCOc1ccc(CC(=O)N2CCN=C2SC)cc1	.	.	.	.	.	.
CNC(=O)c1c(NC(=O)c2ccc(S(=O)(=O)N3CCCCC3C)cc2)sc2c1CCC2 (stereo not given)	15µM	/	13µM	/	/	/
CC1(Cc2ccc(Cl)cc2)C(=O)Nc2ccc(S(=O)(=O)NC3CCCCC3)cc21 (stereo not given)	?	/	?	/	.	/
Cc1cccc(C)c1NC(=O)COC(=O)c1ccccc1Nc1ccccc1	9.2µM	.	?	?	.	.
COc1cccc(C(=O)Nc2cc(NC(=O)c3ccco3)ccc2OC)c1	?	.	18.4µM	?	.	.
CSCC[C@@H](C(=O)NCCCCCCCCCCC(=O)N1CCN(C(=O)OC(C)(C)C)CC1)n1cc(CCO)nn1	15µM	.	21µM	.	.	.
O=c1c(-c2ccccc2)nc2cnc(N3CCOCC3)nc2n1Cc1cccs1	.	/	?	/	/	/
O=C(NCCc1ccc(F)cc1)c1ccncc1	.	.	?	.	.	?
O=S1(=O)CC(O)C(N=Nc2c(O)n(Cc3ccccc3)c3ccccc23)C1 (stereo not given)	12µM	?	16µM	?	.	.
COC(=O)c1ccc2c(=O)[nH]c(CSc3nc(-c4ccc(F)cc4)cs3)nc2c1	.	.	.	.	.	.
C/C(=N\NC(=S)NCCc1ccccc1)c1ccc(Cl)cc1	?	/	?	?	.	.
Cc1csc(=O)n1CCC(=O)N(C)Cc1c(F)cccc1Cl	16µM	.	?	.	.	.
Cc1ccc(CNC(=O)c2ccc(OCC(C)C)cc2)n1C	.	.	.	.	.	.
CN(CC(=O)Nc1cccc(F)c1)CC(=O)Nc1ccccc1Oc1ccccc1	?	.	?	.	.	?
CC1=CC(=O)C2(C)C(C)=C(C)C12C (stereo not given)	.	/	.	/	.	/
N#Cc1cccc(-c2nc(Nc3ccncc3)c3ccccc3n2)c1	2.91µM	/	2.59µM	/	/	/
O=C(Cn1c(=O)oc2cc(S(=O)(=O)N3CCCCCC3)ccc21)Nc1cccc(C(F)(F)F)c1	9.2µM	/	8.2µM	.	/	/
N=c1c(C(=O)NCC2CCCO2)cc2c(=O)n3ccccc3nc2n1C1CCCC1 (stereo not given)	.	?	.	.	?	5.2µM
CCOC(=O)c1c(Nc2cc(C)cc(C)c2)nnc(-c2ccccc2)c1-c1ccccc1	14.6µM	/	11.6µM	/	/	/
SMILES	DT40 TDP1 no CPT	SW480 rereplic	TDP1 cell CPT	BCR signal inh	IL1B secr inh	MCF10A rereplic
COc1cc2[nH]c(=S)nc(NCCc3ccc(C)cc3)c2cc1OC	?	?	?	.	.	23.1µM
CCOC(=O)C1=CC[C@@H](c2ccccc2)N(S(=O)(=O)c2ccc(C)cc2)[C@H]1c1ccc(C#N)cc1	9.2µM	/	12µM	/	.	/
CCOC(=O)COc1ccc(C)cc1C(=O)c1ccn2nc(-c3ccc(F)cc3)cc2n1	21µM	/	16µM	/	/	/
O=C(O)c1ccc(S(=O)(=O)N[C@H](Cc2ccc(O)cc2)C(=O)O)cc1	/	/	/	.	/	/
Cc1cc(Cl)c2oc(C(=O)N(C)Cc3ccon3)c(C)c2c1	.	.	?	?	.	?
O=c1c(NCc2ccccc2Cl)nccn1-c1ccccc1	.	/	.	/	/	/
CC1=NN(C(C#N)c2cccc([N+](=O)[O-])c2)C(C)(C)C1 (stereo not given)	.	.	.	.	.	.
CCN(CC)CCCNC(=O)c1ccc2c(c1)N(Cc1c(F)cccc1Cl)C(=O)c1ccccc1S2	15µM	/	?	/	/	/
N=c1c(S(=O)(=O)c2ccccc2)cc2c(=O)n3ccccc3nc2n1C1CCCCC1	15µM	.	26µM	/	?	.
Cn1cccc1C(=O)NC1CCCCC1	.	.	.	.	.	.
Cc1ncc2c(c1CNS(=O)(=O)N(C)C)CCN(C(=O)c1ccc(-c3ccc(F)cc3)cc1)C2	?	/	.[9.04 µM]	/	/	/
Cc1c(Cl)cccc1NC(=O)CSc1nnnn1C	?	.	.	.	.	.
O=C(Nc1nnc(-c2ccco2)o1)c1ccc(Cl)cc1	13µM	.	?	?	.	?
COc1ccc(-c2nnc(NC(=O)c3ccccc3C)o2)cc1	15µM	.	16µM	?	.	.
CN(C(=O)COc1ccc(Oc2ccccc2)cc1)C1CCS(=O)(=O)C1 (stereo not given)	.	.	.	?	.	.
CC1CCN(c2nc3ccccc3nc2SCC(=O)Nc2ccccc2C(C)C)CC1	?	/	18µM	/	/	/
C#CCOCCOCCOCCNc1nc(N2CCOCC2)nc(N2CCN(C(=O)CCCCCCCCCCNC(=O)[C@@H]([C@H](C)O)n3cc(C)nn3)CC2)n1	16µM	.	?	.	.	.
Cc1ccc2nc(NC(=O)c3ccccc3F)sc2c1	?	.[9.22 µM]	.	?	.	.
Cc1ccc(NC(=O)CCl)c(C)c1	26µM	?	?	?	-99	?
COc1cc2nc(CSc3nc(-c4ccc(F)cc4)cs3)[nH]c(=O)c2cc1OC	?	.	15µM	.	.	.
Cc1cc(C)cc(N(C(=O)c2cc3ccccc3oc2=O)C2C=CS(=O)(=O)C2)c1 (stereo not given)	?	.	?	.	-67	.
Cc1ccc(CCNC(=O)CCn2nc(-c3ccc(C)cc3)ccc2=O)cc1	?	/	23µM	?	/	/
CCc1cccc(C)c1NC(=O)c1ccc2c(c1)CCN2S(=O)(=O)c1ccc(Cl)cc1	9.2µM	/	?	/	/	/
CC1CCC(NC(=O)Cn2c(=O)oc3cc(S(=O)(=O)N4CCCC4)ccc32)CC1 (stereo not given)	.	.	.	.	.	.

Bioassay records deposited in PubChem BioAssay by National Center for Advancing Translational Sciences (NCATS).
